Measured values from PubChem BioAssay (NCATS).
Inconclusive results are not listed. Calls of active or inactive are those of the source. Unless noted, calls come from the whole dose curve; as a rule, active = well fitted curve in the direction sought with a large enough effect; inconclusive = small, poorly fitted or top-dose-only effect, or another doubt; inactive = no such curve, though single readings can be large; an effect the other way counts as inactive or inconclusive.

What was measured:
[1] = qHTS Assay for Identification of Small Molecule Agonists for NFkB Signaling Pathway. (AID 624478);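 note: compounds tested together with TNF alpha at its EC50 of 10 pM; 0% is about no effect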
Procedure, shortened: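 Activators were sought in reporter cells stimulated at the TNF alpha EC50 (10 pM final). Compound and cytokine were co-incubated 5 hours at 37 C before beta-lactamase substrate detection by dual-emission fluorescence.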

[2] = qHTS Assay for Identification of Small Molecule Antagonists for NFkB Signaling Pathway. (AID 624479; calls by dose curve;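 note: pathway stimulated with TNF alpha; potency is the fitted concentration of half-maximal effect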)
[3] = Cell Proliferation Assay against the HBL1 Cell Line (AID 651646); settings: HBL1 DLBCL cells; at 46.1 µM (top of the series);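 note: cells exposed to compound for 48 h before reading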
Procedure, shortened: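 CellTiter-Glo luminescence after 48 h compound exposure at 37C gives percent activity, with DMSO as 100% and 9.2 uM bortezomib final as 0%. Cells: 500 log-phase HBL1 per well, RPMI plus 5% FBS.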

[4] = Cell Proliferation Assay against the TMD8 Cell Line (Caspase readout at 8 hrs) (AID 651713);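 note: 0% = DMSO and 100% = 9.2 µM bortezomib caspase signal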
Procedure, shortened: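 Caspase 3/7 activation in ABC DLBCL TMD8 cells is measured by luminescence after an 8 h compound exposure at 37C. Relative light units are scaled between DMSO (0%) and 9.2 uM final bortezomib (100%).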

[5] = Cell Proliferation Assay against the TMD8 Cell Line (Caspase readout at 16 hrs) (AID 651712); note: potency is the fitted concentration of half-maximal effect
Procedure, shortened: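 Caspase-Glo luminescence measured apoptosis after a 16 h, 37 C compound exposure of TMD8 cells (500 cells/well, 5% FBS RPMI). DMSO set 0% and bortezomib at 9.2 uM final set 100% activity.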

Question: For `O=C(O)c1ccc2c(c1)nc(Nc1cccc(Cl)c1)c1ccncc12`, which outcome [1] is on record?
Answer: The outcome was “inactive”.

Question: And the Potency [2]?
Answer: Its Potency is 298 nM (active).

Question: And the viability, percent of control [3]?
Answer: Its viability, percent of control is 32.2%.

Question: And the Potency [4]?
Answer: Its Potency is “inactive”.

Question: Which results are given for `CC(C)(C)c1cc(C(C)(C)C)c(NC(=O)c2c[nH]c3ccccc3c2=O)cc1O`?
Answer: Potency [2]: 23700 nM (active); viability, percent of control [3]: 5.33%

Question: Which outcome [1] does the source give for `O=C(C=Cc1cccc(S(=O)(=O)Nc2ccccc2)c1)NO` here?
Answer: Its outcome is “inactive”.

Question: And the viability, percent of control [3]?
Answer: The viability, percent of control was 2.01%.

Question: And the Potency [5]?
Answer: Its Potency is 935 nM (active).

Question: What about the Potency [4] of the same compound?
Answer: Its Potency is “inactive”.
